Results filed as inconclusive are left out. Active and inactive are the calls of the source. How the source made its calls: active means hit-call score of the fitted dose curve at least 0.9, where 1 is the maximum; inconclusive means response in the unintended direction; inactive means score below 0.9.

For this assay, the target named is human Phosphodiesterase 5 (PDE5), PDE5A (gene 8654) (UniProt O76074). In words: NVS_ENZ_hPDE5: NovaScreen (NVS) Enzymatic Assay for human Phosphodiesterase 5 (PDE5) (AID 2283194). As to the method: NVS_ENZ_hPDE5 is a biochemical, single-readout assay that uses extracted gene-proteins in a cell-free assay. Measurements were taken 1 hour after chemical dosing in a 384-well plate.NVS_ENZ_hPDE5 is one of one assay component(s) measured or calculated from the NVS_ENZ_hPDE5 assay. It is designed to make measurements of enzyme activity, a form of enzyme reporter, as detected with fluorescence intensity signals by Fluorescence and electrophoretic mobility shift technology.Data from the assay component NVS_ENZ_hPDE5 was analyzed into 1 assay endpoint. This assay endpoint, NVS_ENZ_hPDE5, was analyzed in the positive analysis fitting direction relative to DMSO as the negative control and baseline of activity. Using a type of enzyme reporter, loss-of-signal activity can be used to understand changes in the enzymatic activity as they relate to the gene PDE5A. Furthermore, this assay endpoint can be referred to as a primary readout, because this assay has produced multiple assay endpoints where this one serves a enzymatic activity function. To generalize the intended target to other relatable targets, this assay endpoint is annotated to the esterase intended target family, where the subfamily is phosphodiesterase.
Binding assays used specific radioligands (tritiated, iodinated) with non-radioactive competitive displacement ligands in agonist or antagonist protocols (as indicated) and various reference compounds and inhibitors to titrate specific binding to receptors and transporters. Most enzyme assays (CYPs, kinases, phosphatases, proteases, HDACs) used recombinant protein and specific substrates (fluorescence mostly, some colorimetric and radioactive) and inhibitors, followed by a biochemical separation of substrate and product. All assays for the biochemical HTS were initially run in duplicate at a single concentration (10 uM for CYP450 assays and 25 uM for all others). […] Each assay was run with positive and negative controls, and concurrent controls on every plate. The follow-up (secondary) screen tested active chemical-pairs in concentration series, as well as a few additional assays not tested in the primary screen, some selected negative inactives, and several cases re-run in the concentration series for confirmatory purposes.
Consider `Cn1c(=O)c2c(ncn2C)n(C)c1=O`, for which the outcome was inactive. One may read the AC50 as the concentration giving half of the maximal activity seen. `COc1ccc2sc(C(=O)Nc3nnn[nH]3)c(OC(C)C)c2c1`: the AC50 is 0.476 µM (active).

Take `Nc1nc2ncc(CNc3ccc(C(=O)N[C@@H](CCC(=O)O)C(=O)O)cc3)nc2c(=O)[nH]1`: the outcome was inactive.

As for `O=C(O)c1cc(N=Nc2ccc(S(=O)(=O)Nc3ccccn3)cc2)ccc1O`, the compound was called inactive. With `COc1ccc(-n2nc(C(F)F)cc2-c2ccc(S(C)=O)cc2)cc1` (stereo unspecified), the AC50 was 12.9 µM (active). On to `CC(C)=CCCC(C)CCO` (stereo unspecified), for which the compound was called inactive.

Take `O=C(O)c1cccc(N(Cc2cccnc2)c2ccc(OC(F)F)c(OC(F)F)c2)c1`: the AC50 is 3.28 µM (active). Regarding `CC[C@H](C)C(=O)O[C@H]1C[C@@H](C)C=C2C=C[C@H](C)[C@H](CC[C@@H]3C[C@@H](O)CC(=O)O3)[C@H]21`, the outcome was inactive. With `CC/C(=C\C(=N/O)C(N)=O)C(C)[N+](=O)[O-]` (stereo unspecified), the AC50 was 40.1 µM (active).

`O=C(O)c1cccc(Oc2ccccc2)c1`: the compound was called inactive. Consider `CCCCCCc1ccc(O)cc1O`, for which the result was inactive. Regarding `CC(=O)c1ccc2c(c1)[C@H](NC(=O)c1ccc(F)cc1)[C@@H](O)C(C)(C)O2`, the compound was classed as inactive. Turning to `Cn1c(=O)cc(Oc2ccc(F)cc2F)c2cnc(NCC(C)(C)O)nc21`, the half-maximal activity concentration (AC50) was 12.4 µM (active).

In the case of `Cc1ccc(N)cc1O`, the result was inactive. For `CN(C)c1ccc(N=NS(=O)(=O)O)cc1`, the result was inactive. On the same count and under the same terms, in the case of `C=CCCCCCCCCC(=O)O` it was “inactive”.

The record behind these values is PubChem BioAssay (EPA / NIEHS).
